Sampled rows, rich in hits. Any-hit rate of the full collection: about 19%.
Lassa entry inh: blocks Lassa virus binding to or entry into cells; AID 540256; Lassa virus pseudotype entry inhibition, cell reporter; actives 1.2% (n = 300,000); Potency, µM (doses to about 37.9 µM), usual class: inhibitors; calls by dose curve; tested in HEK293 cells; further: nearly all actives have a fitted effect of over 50% in size
Cycloheximide cs: counter-screen hit for Shiga toxin inhibitors, cycloheximide. cell reporter, cycloheximide protein synthesis inhibition counterscreen. max response, %. actives 12% (n = 300,000). AID 2314; in the data active means max response mostly above about 13%, no sharp cut-off; inactive means mostly below about 14%; further: read at 38.3 µM for the half of the compounds with a filed dose
Pf growth 48h: P. falciparum growth inhibition at 48 hours (one generation) | P. falciparum luciferase growth in erythrocytes, 48 h | Potency, µM (highest dose often 28.7 µM), usual class: inhibitors | AID 504832 | actives 5.9% (n = 310,000)
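Compounds are pin-transferred into medium, infected erythrocytes (2% hematocrit, 0.1% parasitemia final) are added, and plates sit one parasite generation at 37 C in 5% CO2. Detection reagent is then added and luminescence measured.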
Shiga inhibitor: blocks Shiga toxin action in Vero cells. Vero cells, Shiga toxin protein synthesis inhibition reporter. inhibition, % at 38.7 µM. actives 9.2% (n = 290,000). AID 2315; in the data active means inhibition mostly above about 28%, no sharp cut-off; inactive means mostly below about 43%
MARV entry inh: inhibitors of Marburg virus binding or cell entry; Marburg virus pseudotyped entry inhibition, cell reporter; Potency, µM (series often up to 37.8 µM), actives largely listed as inhibitors; actives 1.8% (n = 300,000); calls by dose curve; tested in HEK293 cells
Pf growth 96h: P. falciparum growth inhibition at 96 hour, primary screen for plastid delayed-death inhibitors | Potency, µM (highest dose often 28.7 µM), hits mostly inhibitors | actives 6.9% (n = 320,000) | P. falciparum luciferase reporter growth, 96 h
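Two parasite generations (96 h, 37 C, 5% CO2) of compound exposure in infected erythrocytes (0.05% parasitemia, 2% hematocrit). Luciferase-reporter P. falciparum; decreased luminescence indicates inhibited growth, aimed at apicoplast-acting delayed death.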
Each line names hits and unclear results; the compound was inactive in the other large screens. Unless noted, the call rests on the fitted dose curve; in most records, active means well fitted inhibition curve with a large enough effect; inconclusive means small, poorly fitted or top-dose-only effect, or another doubt; inactive means no such curve, though single readings can be large or run the other way.

Cc1ccc(C(=O)NCCCNC(=O)c2cccnc2)cc1	Pf growth 96h inconclusive
Cc1c(N(C(=O)Cc2cccs2)C2(C(=O)NC3CCCC3)CCCCC2)c(=O)n(-c2ccccc2)n1C	Pf growth 96h inconclusive
O=[N+]([O-])c1ccc(Sc2ncc3ccccn23)nc1	Pf growth 48h inconclusive, Pf growth 96h 9.3µM (no result: Lassa entry inh, MARV entry inh)
CC(C)C[C@H](NC(=O)OC(C)(C)C)c1nnc(SCc2cccc(F)c2)o1	Lassa entry inh inconclusive, Pf growth 48h inconclusive, Shiga inhibitor 27, Pf growth 96h 10µM
CN(CC(=O)Nc1ccc(F)c(F)c1F)c1cnccn1	Pf growth 48h 13µM, Pf growth 96h inconclusive (no result: Lassa entry inh)
CC(C(=O)Nc1sc2c(c1C(=O)NCC1CCCO1)CCC2)N1C(=O)c2ccccc2C1=O (stereo not given)	MARV entry inh inconclusive
O=c1c(NCCc2ccc(Cl)cc2)nccn1-c1ccccc1	none (no result: Cycloheximide cs, Pf growth 48h, Shiga inhibitor, MARV entry inh, Pf growth 96h)
COc1ccc(CCNC(=O)Cn2cc(C(=O)c3ccc(F)cc3)c(=O)c3ccc(C)nc32)cc1OC	none (no result: Cycloheximide cs, Pf growth 48h, Shiga inhibitor, MARV entry inh, Pf growth 96h)
CC(C)CN(C(=O)C1=NN(c2ccccc2)C(=O)CC1)c1c(N)n(Cc2ccccc2)c(=O)[nH]c1=O	none (no result: Lassa entry inh, Cycloheximide cs, Shiga inhibitor, MARV entry inh)
S=C(NCC1CCCO1)Nc1ccc(Nc2ccccc2)cc1 (stereo not given)	Pf growth 96h 12µM
CCCOC(=O)c1ccc(Cl)c(NC(=O)c2cccnc2)c1	Pf growth 48h inconclusive (no result: Lassa entry inh, MARV entry inh)
CCC1CN1P(=O)(c1ccccc1)N1CC1CC (stereo not given)	none (no result: Cycloheximide cs, Pf growth 48h, Shiga inhibitor, Pf growth 96h)
CCOc1ccc(-n2c(C)cc(/C=C3/C(=N)N4C(=NC3=O)SN=C4S(C)(=O)=O)c2C)cc1	Pf growth 48h inconclusive, Pf growth 96h 8.3µM (no result: Lassa entry inh, MARV entry inh)
CC1CCc2c(C(=O)NCc3ccccn3)csc2C1 (stereo not given)	Lassa entry inh inconclusive, Cycloheximide cs 65, Shiga inhibitor 161, MARV entry inh inconclusive, Pf growth 96h inconclusive
COc1ccc(C(=O)C2CCCN(C(=O)C3=CCCC3)C2)c(C)c1 (stereo not given)	Pf growth 96h inconclusive (no result: Lassa entry inh, MARV entry inh)
O=S(=O)(Cc1ccccc1)NCCc1cccc(Cl)c1	Pf growth 96h 3.3µM
COc1cccc(OC)c1C(=O)Nc1cc(C)nn1-c1nc2ccccc2[nH]1	Lassa entry inh 11.2µM, Pf growth 48h 9.28µM, MARV entry inh inconclusive, Pf growth 96h 7.38µM
N#Cc1c(Cl)nc(Cl)c2c1CCN(Cc1ccccc1)C2	MARV entry inh inconclusive, Pf growth 96h inconclusive
Cc1cc(C)n2nc(SCc3ccccc3F)nc2n1	none
C=CCOc1ccccc1/C=N/n1nnnc1N	Pf growth 96h inconclusive
C=CCn1c(SCn2nnc3ccccc3c2=O)nnc1C1CCCCC1	Pf growth 48h inconclusive, Pf growth 96h inconclusive
CCCOc1ccc(/C=N/n2nnnc2N)cc1OC	none
COc1ccc(C(c2nnnn2C2CCCCC2)N2CCN(c3ccc(OC)cc3)CC2)cc1 (stereo not given)	Lassa entry inh inconclusive, Pf growth 48h 12µM, MARV entry inh inconclusive (no result: Pf growth 96h)
CCOC(=O)CNc1ccc(C(=O)OCC)cc1[N+](=O)[O-]	none
COC(=O)CN(C#N)c1nc(N(C)C)nc(N(C)C)n1	Pf growth 96h 4.1µM
O=C(NC(=S)Nc1cc(C(F)(F)F)ccc1Cl)c1ccccc1	MARV entry inh inconclusive, Pf growth 96h inconclusive
COc1ccccc1C(=O)COC(=O)c1cc(S(=O)(=O)N2CCCCC2)ccc1N1CCOCC1	Pf growth 48h 9.3µM, Pf growth 96h inconclusive (no result: Cycloheximide cs, Shiga inhibitor)
O=C(NCc1ccco1)C1CCN(c2nnc(-n3cccc3)s2)CC1	Cycloheximide cs 15.6 (no result: Lassa entry inh, MARV entry inh)
c1ccc(-c2nnc(CN3CCN(C(c4ccccc4)c4ccccc4)CC3)o2)cc1	Pf growth 96h 9.28µM (no result: Lassa entry inh, MARV entry inh)
N#CC1=C(N)Oc2n[nH]c(-c3cccnc3)c2C1c1ccc([N+](=O)[O-])o1 (stereo not given)	Lassa entry inh inconclusive, Cycloheximide cs 20.4, Pf growth 96h inconclusive
Cc1cc(C(=O)Nc2ccc([N+](=O)[O-])cn2)cs1	Cycloheximide cs 41, Shiga inhibitor 141 (no result: Lassa entry inh, MARV entry inh)
Cc1nn(-c2ccc(F)cc2)c(Cl)c1/C=N/NC(=O)c1cccs1	Cycloheximide cs 30, Shiga inhibitor 59, Pf growth 96h inconclusive
CN(Cc1ncc[nH]1)Cc1cn(-c2ccccc2)nc1-c1ccc2c(c1)OCO2	Pf growth 48h inconclusive (no result: Lassa entry inh, MARV entry inh)
N#Cc1c(-n2cccc2/C=N/O)sc2c1CCCC2	Pf growth 96h 14.7µM
COc1ccccc1-n1c(C)cc(/C=C2\C(=N)N3N=C(CC(=O)N4CCOCC4)SC3=NC2=O)c1C	Pf growth 48h inconclusive, Pf growth 96h inconclusive (no result: Lassa entry inh, MARV entry inh)
CC(C)Sc1nnc(NC(=O)c2ccco2)s1	Cycloheximide cs 35, Shiga inhibitor 114, MARV entry inh inconclusive
COc1ccc(-c2nnc(Nc3ccc(OC)c(C(=O)N4CCCCC4)c3)c3ccccc23)cc1	Pf growth 48h 5.2µM, MARV entry inh inconclusive, Pf growth 96h inconclusive
CSCCC(NC(=O)c1ccccc1)C(=O)N1CCN(C(c2ccccc2)c2ccccc2)CC1 (stereo not given)	Lassa entry inh 14µM, Pf growth 48h inconclusive, Pf growth 96h 1.9µM
Cc1ccc(/C=C2\CCC(C3CCCC3)C2=O)cc1 (stereo not given)	Cycloheximide cs 56, Shiga inhibitor 61, MARV entry inh inconclusive
COCCCNC(=O)CCCOc1ccccc1	Cycloheximide cs 31 (no result: Pf growth 48h)
COC(=O)c1ccc(NC(=O)Cn2c(=O)oc3ccccc32)cc1	MARV entry inh inconclusive (no result: Cycloheximide cs, Pf growth 48h, Shiga inhibitor, Pf growth 96h)
CSc1ccn(CC2CCC(Cl)CC2)c(=O)n1 (stereo not given)	none (no result: Lassa entry inh, Cycloheximide cs, Pf growth 48h, Shiga inhibitor, Pf growth 96h)
O=C(Nc1nnc(S(=O)(=O)N2CCCCCC2)s1)c1ccc(Cl)cc1	Pf growth 96h inconclusive (no result: MARV entry inh)
COc1ccc(C(=O)O/N=C(\N)c2ccccc2Cl)cc1OC	Lassa entry inh 4.5µM, Cycloheximide cs 33, Shiga inhibitor 159, MARV entry inh 11µM, Pf growth 96h 5.2µM
CC(C)CCNC(=O)CN1C(=O)NC(c2ccccc2)(c2ccccc2)C1=O	Pf growth 96h inconclusive
CCOC(=O)c1c(NC2=NS(=O)(=O)c3ccccc32)sc2c1CCC(C)C2 (stereo not given)	none
COc1ccc(C)cc1NC(=O)C1CCCN1C(=O)OCc1ccccc1 (stereo not given)	Pf growth 48h 10µM, Pf growth 96h inconclusive
Cc1cc(C)c(-c2csc(NC(=O)C3=NN(c4ccccc4)C(=O)CC3)n2)c(C)c1	Pf growth 48h inconclusive, Pf growth 96h 9.3µM (no result: Lassa entry inh)
COc1cc(/C=N/NC(=O)c2ccoc2C)ccc1O	Cycloheximide cs 37.3, MARV entry inh inconclusive
CCCCn1c(O)c(C(C)=Nc2ccc(OCC)cc2)c(=O)[nH]c1=O	Lassa entry inh inconclusive, Pf growth 48h inconclusive, Pf growth 96h inconclusive
COc1ccccc1OCC(=O)NCCCN1CCOCC1	none
Cc1nnc(NC(=O)CSCc2c(C)noc2C)s1	Lassa entry inh inconclusive (no result: Cycloheximide cs, Shiga inhibitor)
CCOC(=O)c1sc2cc([N+](=O)[O-])cc(SCC(C)C)c2c1N	none (no result: Pf growth 96h)
Fc1ccc(COc2ccc(Br)cc2CNCC2CCCO2)cc1 (stereo not given)	Lassa entry inh inconclusive, Pf growth 48h inconclusive, MARV entry inh 4µM
COCCSc1nc2sc3c(c2c(=O)n1-c1ccccc1)CCN(C)C3	Pf growth 96h inconclusive (no result: Pf growth 48h)

Assay outcomes (PubChem BioAssay)
